# PubChem BioAssay (NCATS)
# “And” between values parts separate entries of the source, which are not always exact repeats. Identical values can stand only once. Unmarked numbers belong to inactive results. Inconclusive results are not listed. A call without a number means that no potency is given here. The source made the active and inactive calls. Calls come from the whole dose curve; as a rule, active = well fitted curve in the direction sought with a large enough effect; inconclusive = small, poorly fitted or top-dose-only effect, or another doubt; inactive = no such curve, though single readings can be large; an effect the other way counts as inactive or inconclusive.
# Experiments:
# [1] = system: Zika virus NS2B-NS3 protease (linked construct); assay: Primary screen NINDS Rhodamine qHTS for Zika virus inhibitors (AID 1347160); note: nearly all actives have a fitted effect of over 55% in size
# Outline: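 In 10 mM Tris-HCl pH 8.0 containing 0.01% Tween 20, linked NS2B-NS3 protease (25 nM final) is exposed to test compounds for 15 min. Cleavage of 1.5 microM Rhodamine110 substrate is tracked by fluorescence over 15 min.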
# [2] = target: Calcium and integrin-binding protein 1 (Homo sapiens) (UniProt Q99828); assay: Primary qHTS for Identification of Calcium Integrin Binding Protein 1 (CIB1) Competitor (AID 1508620);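 note: GST tagged CIB1 binding a fluorescein labelled alphaIIb integrin peptide tracer; top concentration of the series differs between compounds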
# Outline: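 Fluorescence polarization competition: GST-tagged CIB1 (1 uM final) preincubated with compound 15 min at room temperature, then FITC-labelled alphaIIb peptide (100 nM final) added. After 15 min at room temperature, polarization read at Ex 480/Em 540.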
# [3] = target: Glutathione peroxidase 1 (Homo sapiens) (UniProt P07203); assay: Primary qHTS Assay for Inhibitors of Recombinant Selenoprotein Glutathione Peroxidase 1 (GPX1) (AID 1845191); note: nearly all actives have a fitted effect of over 65% in size
# Outline: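 GR-coupled assay: compounds preincubated 30 min at room temperature with GPX1, then reaction started with CHP; final 10 nM GPX1, 1 mM GSH, 0.5 mM CHP, 0.5 mM NADPH, 100 nM GR, 0.01% BSA, pH 7.5 Tris buffer. NADPH fluorescence (340/450 nm) read at 0 and 15 min.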
# [4] = target: Luciferin 4-monooxygenase (Photinus pyralis) (UniProt P08659); assay: Primary firefly luciferase (FLuc) qHTS assay for identification of artifact compounds. (AID 1845220); settings: outcome: dose series up to 54.1 µM unless noted; note: nearly all actives have a fitted effect of over 60% in size
# Outline: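 Titrated compounds were incubated 15 min at RT, protected from light, with luciferin and ATP at 10 uM; reaction started with 10 nM FLuc, luminescence imaged at 5 min, and concentration-response fitted by Hill equation.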
# [5] = Primary fluorescence-based thiol-reactive (MSTI) qHTS assay for identification of artifact compounds. (AID 1845221); note: nearly all actives have a fitted effect of over 65% in size; note: potency is the fitted concentration of half-maximal effect
# Outline: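 A multi-concentration qHTS design tested compounds against 4 uM MSTI, pH 7.4 phosphate-buffered saline. Plates were protected from light for 1 h at room temperature before imaging fluorescence.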
# [6] = system: Nanoluciferase (engineered Oplophorus gracilirostris luciferase); assay: Primary Nanoluciferase (NLuc) qHTS assay for identification of artifact compounds. (AID 1845222);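 note: NLuc secreted into diluted conditioned medium of S16 cells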
# Outline: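 qHTS format, against NLuc in S16 cell-conditioned medium. Nano-Glo substrate 1:100 was added after 15 min at room temperature. Luminescence was taken after a further 5 min.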
# CRL-7250 = normal cell line; assay: Cytotoxic Profiling of Annotated Libraries Using Quantitative High-Throughput Screening (AID 1296008); settings: Five cell lines viability, CellTiter-Glo ATP luminescence, 48-72 h; max response: hits give low values; note: nearly all actives have a fitted effect of over 60% in size; note: potency is the fitted concentration of half-maximal effect
# Outline: (§1)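 Cells exposed to compounds for 48 or 72 hr at 37 degrees Celsius. Viability read as ATP-coupled luminescence with CellTiter-Glo after 10 min at room temperature.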
# HEK293 = assay: as above; settings: Five cell lines viability, CellTiter-Glo ATP luminescence, 48-72 h; max response: hits give low values
# Outline: as §1
# HaCat = assay: as above; settings: Five cell lines viability, CellTiter-Glo ATP luminescence, 48-72 h; max response: hits give low values
# Outline: as §1
# C33A = assay: Primary qHTS to identify gynecologic anti-cancer compounds using libraries of approved drugs and bioactive compounds (AID 1345084); settings: Gynecologic cancer cell panel viability, ATPlite luminescence, 48 h; series mostly up to 57.5 µM; note: nearly all actives have a fitted effect of over 55% in size; note: potency is the fitted concentration of half-maximal effect
# Outline: (§2)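 ATP-based viability (ATPlite), 1,000 cells/well, 16 h pre-incubation, 48 h compound at 37 C, 5% CO2, 15 min RT before read.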
# CASKI = assay: as above; settings: Gynecologic cancer cell panel viability, ATPlite luminescence, 48 h; series mostly up to 57.5 µM
# Outline: as §2
# Es-2 = assay: as above; settings: Gynecologic cancer cell panel viability, ATPlite luminescence, 48 h; series mostly up to 57.5 µM
# Outline: as §2
# Hek293T = assay: as above; settings: Gynecologic cancer cell panel viability, ATPlite luminescence, 48 h, control line for the selectivity index; series mostly up to 57.5 µM
# Outline: as §2
# OV90 = assay: as above; settings: Gynecologic cancer cell panel viability, ATPlite luminescence, 48 h; series mostly up to 57.5 µM
# Outline: as §2
# PA-1 = assay: as above; settings: Gynecologic cancer cell panel viability, ATPlite luminescence, 48 h; series mostly up to 57.5 µM
# Outline: as §2
# Tov-21-G = assay: as above; settings: Gynecologic cancer cell panel viability, ATPlite luminescence, 48 h; series mostly up to 57.5 µM
# Outline: as §2
# Tov112D = assay: as above; settings: Gynecologic cancer cell panel viability, ATPlite luminescence, 48 h; series mostly up to 57.5 µM
# Outline: as §2
# [7] = Primary qHTS for inhibitors of nuclear receptor binding SET domain protein 2 (NSD2) in an isogenic RCH-ACV NSD2 p.E1099K mutant (9B) (AID 1645876); note: nearly all actives have a fitted effect of over 70% in size; note: potency is the fitted concentration of half-maximal effect
# [8] = target: Phospholipid hydroperoxide glutathione peroxidase GPX4 (Homo sapiens) (UniProt P36969); assay: Primary qHTS Assay for Inhibitors of Recombinant Selenoprotein Glutathione Peroxidase 4 (GPX4) (AID 1845192); note: nearly all actives have a fitted effect of over 65% in size
# Outline: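 GR-coupled assay: recombinant GPX4 preincubated 30 min with compound at room temperature; final 200 nM GPX4, 1 mM GSH, 0.5 mM cumene hydroperoxide, 0.5 mM NADPH, 100 nM GR, 0.01% BSA, pH 7.5 Tris. NADPH fluorescence (340/450 nm) read at 0 and 15 min.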
# KB-3-1 = assay: Cytotoxic Profiling of Annotated Libraries Using Quantitative High-Throughput Screening (AID 1296008); settings: Five cell lines viability, CellTiter-Glo ATP luminescence, 48-72 h; max response: hits give low values; note: nearly all actives have a fitted effect of over 60% in size; note: potency is the fitted concentration of half-maximal effect
# Outline: as §1
# Sequence of Phospholipid hydroperoxide glutathione peroxidase GPX4 (Homo sapiens) (P36969 whole entry, looked up): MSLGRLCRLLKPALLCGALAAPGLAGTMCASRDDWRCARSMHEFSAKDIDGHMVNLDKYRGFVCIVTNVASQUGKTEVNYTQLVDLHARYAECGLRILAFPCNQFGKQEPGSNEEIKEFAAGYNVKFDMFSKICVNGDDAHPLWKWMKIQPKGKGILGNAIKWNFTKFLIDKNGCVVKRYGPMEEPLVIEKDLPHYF
# Sequence of Glutathione peroxidase 1 (Homo sapiens) (P07203 whole entry, looked up): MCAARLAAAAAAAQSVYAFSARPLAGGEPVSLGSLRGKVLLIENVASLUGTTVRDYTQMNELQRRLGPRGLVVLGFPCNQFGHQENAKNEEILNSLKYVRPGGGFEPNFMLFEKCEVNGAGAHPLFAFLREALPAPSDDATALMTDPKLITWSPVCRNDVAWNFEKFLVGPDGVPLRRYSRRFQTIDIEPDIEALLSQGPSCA
# Sequence of Calcium and integrin-binding protein 1 (Homo sapiens) (Q99828 whole entry, looked up): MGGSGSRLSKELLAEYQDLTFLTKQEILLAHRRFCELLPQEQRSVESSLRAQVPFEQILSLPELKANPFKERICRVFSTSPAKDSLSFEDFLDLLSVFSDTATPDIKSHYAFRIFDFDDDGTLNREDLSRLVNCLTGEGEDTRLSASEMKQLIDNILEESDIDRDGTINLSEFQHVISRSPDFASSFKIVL
smiles,measurement,setting,value
CC(=O)O[C@H]1CC[C@@]2(CI)C(=CC[C@@H]3[C@@H]2CC[C@]2(C)C(=O)CC[C@@H]32)C1,Potency,[1],inactive
same,Potency,[2],inactive
same,Potency,[3],inactive
same,outcome,[4],inactive
same,Potency,[5],inactive
same,Potency,[6],inactive
same,outcome,CRL-7250,inactive
same,max response,HEK293,-18.2%
same,outcome,HaCat,inactive
same,Potency,C33A,inactive
same,Potency,CASKI,inactive
same,Potency,Es-2,inactive
same,Potency,Hek293T,inactive
same,Potency,OV90,inactive
same,Potency,PA-1,inactive
same,Potency,Tov-21-G,inactive
same,Potency,Tov112D,inactive
CC1=CC2OC3[C@H](O)C[C@@](C)([C@]34CO4)[C@@]2(CO)[C@H](O)C1=O (stereo partly specified),Potency,[1],inactive
same,Potency,[2],inactive
same,Potency,[7],1.63 µM (active)
same,Potency,[3],inactive
same,Potency,[8],inactive
same,outcome,[4],inactive
same,Potency,[5],inactive
same,Potency,[6],inactive
same,Potency,CRL-7250,3260 nM (active)
same,Potency,HEK293,1640 nM (active)
same,Potency,HaCat,14600 nM (active)
same,Potency,KB-3-1,4610 nM (active)
same,Potency,Es-2,10000 nM (active)
same,Potency,Tov-21-G,14100 nM (active)
Cc1sc2c(c1C)C(c1ccc(Cl)cc1)=N[C@@H](CC(N)=O)c1nnc(C)n1-2,Potency,[1],inactive
same,Potency,[2],inactive
same,Potency,[7],64.9 nM (active) and 132 nM (active)
same,Potency,[3],inactive
same,Potency,[8],inactive
same,Potency,[5],inactive
same,Potency,[6],inactive
same,Potency,CRL-7250,366 nM (active)
same,Potency,HEK293,259 nM (active)
same,max response,HaCat,-29.9%
same,Potency,C33A,inactive
same,Potency,CASKI,inactive
O=C(OC[C@H]1O[C@@H](Oc2ccc(O)cc2CO)[C@H](O)[C@@H](O)[C@@H]1O)c1ccccc1,Potency,[2],inactive
same,Potency,[7],inactive
same,Potency,[3],inactive
same,outcome,[4],inactive
same,Potency,[5],3670 nM (active)
same,Potency,[6],inactive
same,max response,CRL-7250,2.78%
same,max response,HEK293,0.485%
same,max response,HaCat,-28.3%
same,max response,KB-3-1,4.17%
same,Potency,C33A,inactive
same,Potency,CASKI,inactive
same,Potency,Es-2,inactive
same,Potency,Hek293T,inactive
same,Potency,OV90,inactive
same,Potency,PA-1,inactive
same,Potency,Tov-21-G,inactive
same,Potency,Tov112D,inactive
C=C1C[C@]2(O)[C@@]3(C)CCC(=O)C(C)(C)C3=C(O)C(=O)[C@@]2(C)[C@@H]2C(=O)O[C@@](C)(C(=O)OC)C(=O)[C@@]12C,Potency,[2],inactive
same,Potency,[7],inactive
same,Potency,[3],inactive
same,Potency,[8],inactive
same,outcome,[4],inactive
same,Potency,[6],inactive
same,max response,CRL-7250,2.22%
same,outcome,HEK293,inactive
same,max response,KB-3-1,1.74%
same,Potency,C33A,inactive
same,Potency,CASKI,inactive
same,Potency,Es-2,inactive
same,Potency,Hek293T,inactive
same,Potency,OV90,inactive
same,Potency,PA-1,inactive
same,Potency,Tov-21-G,inactive
same,Potency,Tov112D,inactive
C[C@@H]1CN(Cc2ccc(F)cc2)CCN1C(=O)COc1ccc(Cl)cc1NC(N)=O,Potency,[1],inactive
same,Potency,[2],inactive
same,Potency,[3],inactive
same,outcome,[4],inactive
same,Potency,[5],inactive
same,Potency,[6],inactive
same,Potency,CRL-7250,731 nM (active)
same,Potency,HEK293,1300 nM (active)
same,max response,HaCat,-27%
same,Potency,C33A,2510 nM (active)
same,Potency,OV90,8910 nM (active)
same,Potency,Tov-21-G,inactive
C[C@]12CC[C@H](O[C@@H]3O[C@H](CO)[C@@H](O)[C@H](O)[C@H]3O[C@@H]3O[C@H](CO)[C@@H](O)[C@H](O)[C@H]3O)CC1=CC[C@@H]1[C@@H]2CC[C@]2(C)[C@@H](C3=CC(=O)OC3)CC[C@]12O,Potency,[1],inactive
same,Potency,[2],inactive
same,Potency,[7],2.16 µM (active)
same,Potency,[3],inactive
same,Potency,[8],inactive
same,Potency,[5],inactive
same,Potency,[6],inactive
same,Potency,CRL-7250,3850 nM (active)
same,Potency,HEK293,6110 nM (active)
same,max response,HaCat,-17%
same,Potency,CASKI,inactive
same,Potency,OV90,inactive
same,Potency,Tov-21-G,6310 nM (active)
C=C(CO)C(=O)O[C@H]1CC(=C)[C@@H]2C[C@H](O)C(=C)[C@@H]2[C@H]2OC(=O)C(=C)[C@@H]21,Potency,[1],inactive
same,Potency,[2],inactive
same,Potency,[7],4.5 µM (active)
same,Potency,[3],inactive
same,Potency,[8],inactive
same,Potency,[5],inactive
same,Potency,[6],inactive
same,max response,CRL-7250,-4.04%
same,Potency,HEK293,5700 nM (active)
same,max response,HaCat,4.94%
same,outcome,KB-3-1,inactive
same,Potency,C33A,inactive
same,Potency,CASKI,inactive
same,Potency,Hek293T,inactive
same,Potency,OV90,inactive
same,Potency,PA-1,inactive
same,Potency,Tov-21-G,inactive
same,Potency,Tov112D,inactive
C[C@@H]1[C@H](O)[C@@H](C)/C=C/C=C/CC/C=C/C=C/C=C/C=C/[C@H](O[C@H]2O[C@@H](C)[C@H](O)[C@@H](N)[C@H]2O)C[C@@H]2O[C@](O)(C[C@@H](O)[C@H](O)CC[C@@H](O)C[C@@H](O)C[C@@H](O)CC(=O)O[C@H]1C)C[C@H](O)[C@H]2C(=O)O,Potency,[7],inactive
same,Potency,[3],inactive
same,Potency,[8],inactive
same,outcome,[4],inactive
same,Potency,[5],inactive
same,Potency,[6],inactive
same,max response,CRL-7250,-12.4%
same,max response,HEK293,0.0089%
same,outcome,HaCat,inactive
same,outcome,KB-3-1,inactive
same,Potency,C33A,inactive
same,Potency,CASKI,inactive
same,Potency,Es-2,inactive
same,Potency,Hek293T,inactive
same,Potency,OV90,inactive
same,Potency,PA-1,inactive
same,Potency,Tov-21-G,inactive
same,Potency,Tov112D,inactive
C[C@]12CC[C@H](O)C[C@H]1CC[C@@H]1[C@@H]2[C@H](O)C[C@]2(C)[C@@H](c3ccc(=O)oc3)CC[C@]12O,Potency,[1],inactive
same,Potency,[2],inactive
same,Potency,[7],0.0163 µM (active)
same,Potency,[3],inactive
same,Potency,[8],inactive
same,outcome,[4],inactive
same,Potency,[5],inactive
same,Potency,[6],inactive
same,Potency,CRL-7250,10.3 nM (active)
same,Potency,HEK293,36.6 nM (active)
same,Potency,HaCat,146 nM (active)
same,Potency,KB-3-1,51.7 nM (active)
same,Potency,CASKI,501 nM (active)
same,Potency,Es-2,100 nM (active)
same,Potency,OV90,355 nM (active)
same,Potency,PA-1,355 nM (active)
same,Potency,Tov-21-G,100 nM (active)
